# Results reported in PubChem BioAssay (NCATS).
# Results filed as inconclusive are left out. Values without a mark were called inactive. The source made the active and inactive calls. Calls follow the shape of the full dose curve; tested in HEK293 reporter line.
# Assay: qHTS for Inhibitors of the Functional Ribonucleoprotein Complex (vRNP) of Lassa (LASV) Arenavirus: Viability assay - alamar blue signal for LASV Primary Screen (AID 1347083); also: nearly all actives have a fitted effect of over 80% in size
# Conditions: cell viability, alamar blue fluorescence (LASV minigenome counter-screen); series mostly up to 57.5 µM; activity change, negative = reduced viability: at the top concentration
# % is scaled to controls: 0 for no effect and ±100 for the full control effect.
SMILES,Potency,"activity change, negative = reduced viability [%]"
CCCc1nn(C)c2c(=O)[nH]c(-c3cc(S(=O)(=O)N4CCN(C)CC4)ccc3OCC)nc12,inactive,
CCCCC(O)/C=C(C)/C=C/C=C/C(=O)N1CCCC1=O (centres undefined),,19.5
Cc1c(N(C)CS(=O)(=O)O)c(=O)n(-c2ccccc2)n1C,,19.8
CCC1=C(C)CN(C(=O)NCCc2ccc(S(=O)(=O)NC(=O)NC3CCC(C)CC3)cc2)C1=O (centres undefined),inactive,
Cc1ccc2ccc(Cl)cc2n1,,7.16
CO[C@@]1(NC(=O)CSC[C@@H](N)C(=O)O)C(=O)N2C(C(=O)O)=C(CSc3nnnn3C)CS[C@@H]21,,13.5
Cc1ccc(S(=O)(=O)NC(=O)NC2CCCCCCC2)cc1,,2.62
O=C1C(O)=C(O)C(=O)C(O)=C1O,,-80.7
COc1cc(C=O)ccc1O,,-3.02
CC(O)C(=O)O (centres undefined),,2.18
CCCCCCCCCCCC(=O)[O][Sn]([CH2]CCC)([CH2]CCC)[O]C(=O)CCCCCCCCCCC,,3.03
Oc1ccccc1-c1nnco1,,6.11
C[C@@H](O)[C@H]1C(=O)N2C(C(=O)O)=C(SCCN=CN)C[C@H]12,inactive,
CC(=O)OCC(=O)[C@H]1CC[C@H]2[C@@H]3CCC4=CC(=O)CC[C@]4(C)[C@H]3CC[C@]12C,,3.33
Cc1cccc(C)c1NC(=O)CC12CCCN1CCC2,,-7.65
O=C(O)Cn1c(=O)n(Cc2ccc(Br)cc2F)c(=O)c2ccc(Cl)cc21,,4.49
O=C(O)CN1C(=O)c2cccc3cccc(c23)C1=O,,0.661
Cc1ncc(CO)c(CO)c1O,inactive,
CN1CCN(C(=O)C2CCCCC2)CC1,,-11.4
COC(=O)c1cccnc1,inactive,

SMILES,Potency,"activity change, negative = reduced viability [%]"
CC(=O)NCc1c(I)c(NC(C)=O)c(I)c(C(=O)O)c1I,,3.38
Cc1ccccc1C(=O)N1CC/C(=N\OS(=O)(=O)O)c2ccc(Cl)cc21,,14.4
Nc1ccc(C(=O)Oc2ccccc2)c(O)c1,,-0.862
COc1cnc(NS(=O)(=O)c2ccc(N)cc2)nc1,inactive,
CO[C@@]1(NC(=O)Cc2cccs2)C(=O)N2C(C(=O)O)=C(COC(N)=O)CS[C@@H]21,,-1.46
O=C(CCCl)NCCc1ccccc1,,18.6
CCOc1cc(OCC)c(C(=O)CCC(=O)O)cc1OCC,,7.85
CC1COc2c(N3CCN(C)CC3)c(F)cc3c(=O)c(C(=O)O)cn1c23 (centres undefined),inactive,
CC(CN(C)C)C(C)(O)Cc1ccc(Cl)cc1 (centres undefined),,20.4
CCn1cc(C(=O)O)c(=O)c2cnc(N3CCNCC3)nc21,,10.7
Cc1oc(=O)oc1CN1CCN(c2cc3c(cc2F)c(=O)c(C(=O)O)c2n3C(C)S2)CC1 (centres undefined),inactive,
Cc1ccsc1/C=C/C1=NCCCN1C,,4.64
COc1ccc2c(c1)c(CC(=O)OC/C=C(\C)CC/C=C(\C)CCC=C(C)C)c(C)n2C(=O)c1ccc(Cl)cc1,,0.804
O=C(Oc1ccccc1C(=O)O)c1ccccc1O,,5.28
COc1ccc(S(=O)(=O)Nc2nnc(CC(C)C)s2)cc1,,13.5
CC(C)(Sc1cc(C(C)(C)C)c(O)c(C(C)(C)C)c1)Sc1cc(C(C)(C)C)c(O)c(C(C)(C)C)c1,,0.157
COc1c(N2C[C@@H]3CCCN[C@@H]3C2)c(F)cc2c(=O)c(C(=O)O)cn(C3CC3)c12,,-17.3
C#CCN[C@@H]1CCc2ccccc21,inactive,
C[C@@H]1CCC[C@H](C)N1,,15.2
